According to PubChem BioAssay AID602281 (The Scripps Research Institute Molecular Screening Center, 2012):
Where “and” joins values, the source holds several entries; their conditions need not be identical. Identical values can stand only once. The campaign covered roughly 360,000 compounds. About 2,900 (0.81%) were called active.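 The calls were made as follows: active = inhibition above the mean inhibition across every tested compound plus 3 SD (cut at about 22% in these data); inactive = the rest.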 What follows is part of a selection rich in actives, with near analogues and random picks from the rest. Some compounds were tested as several samples or in several runs, with calls that do not always agree.

target: Perilipin-5 (Homo sapiens) + 1-acylglycerol-3-phosphate O-acyltransferase ABHD5 (Homo sapiens) (UniProt Q00G26+Q8WTS1); experiment: blockers of ABHD5 binding to perilipin-5 – cell lysate, split luciferase complementation, luminescence, primary screen (AID 602281);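 also: 0% = DMSO only wells and the 100% control is not disclosed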; conditions: Split G. princeps luciferase complementation, 4 h, at 4 µM, stronger effect = higher value
Sequence (Q00G26 whole entry, looked up): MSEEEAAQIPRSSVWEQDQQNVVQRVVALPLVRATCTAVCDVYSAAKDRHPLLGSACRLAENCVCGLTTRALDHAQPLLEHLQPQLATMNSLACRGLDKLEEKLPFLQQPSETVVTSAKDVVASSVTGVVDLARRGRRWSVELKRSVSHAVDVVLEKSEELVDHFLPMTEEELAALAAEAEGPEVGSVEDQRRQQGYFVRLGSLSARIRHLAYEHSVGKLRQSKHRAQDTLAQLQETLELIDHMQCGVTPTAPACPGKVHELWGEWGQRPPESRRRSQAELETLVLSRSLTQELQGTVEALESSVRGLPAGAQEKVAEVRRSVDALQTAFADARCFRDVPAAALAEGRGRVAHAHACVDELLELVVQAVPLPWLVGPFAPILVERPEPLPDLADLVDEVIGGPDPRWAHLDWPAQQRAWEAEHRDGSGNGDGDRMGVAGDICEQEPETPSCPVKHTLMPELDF
Sequence (Q8WTS1 whole entry, looked up): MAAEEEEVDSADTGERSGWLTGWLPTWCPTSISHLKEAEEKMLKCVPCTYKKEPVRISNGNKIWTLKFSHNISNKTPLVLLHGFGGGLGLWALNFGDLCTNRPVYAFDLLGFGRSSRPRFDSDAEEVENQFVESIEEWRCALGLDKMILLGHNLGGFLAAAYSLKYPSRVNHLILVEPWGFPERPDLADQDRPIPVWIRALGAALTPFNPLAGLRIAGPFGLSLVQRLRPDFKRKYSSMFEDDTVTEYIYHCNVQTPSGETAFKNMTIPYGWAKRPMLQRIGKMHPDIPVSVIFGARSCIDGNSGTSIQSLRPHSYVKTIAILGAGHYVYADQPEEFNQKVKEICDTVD

inhibition, 16.9% (inactive) and 27.5% (active):
c1ccc(CCC2=NCCn3cccc32)cc1

inhibition, active:
C=C1C(=O)[C@]23C[C@H]1CCC2[C@@]1(C)C(C[C@@H]3O)[C@](C)(C(=O)O)CC[C@@H]1O (some centres undefined) 36.1%
O=C1C=CC(=O)N1c1ccc(N2CCCCC2)cc1 29%
O=C(NC1CCCCC1)C(c1cc2ccccc2o1)n1c(=O)c(-c2ccco2)nc2ccccc21 (centres undefined) 78.2%
CN(C)CCCN(C(=O)c1ccc(S(=O)(=O)N2CCCCCC2)cc1)c1nc2ccc(Br)cc2s1 22.3%
O=C1/C(=C\c2ccc(O)cc2)CCC1CNc1ccc(Cl)cc1 (centres undefined) 23.7%
N#Cc1ccc(C(C(=O)NCc2ccccc2)n2c(=O)c(-c3ccco3)nc3ccccc32)cc1 (centres undefined) 76.5%
Nc1cccc(OCCCCCOc2cccc(N)c2)c1 68.8%
O=C(c1cccnc1)N(c1cc2sc(=O)oc2c2ccccc12)S(=O)(=O)c1ccccc1 55.9%
Cn1sc(=O)c2cc(S(=O)(=O)NC3CC3)ccc21 43.1%
O=C(/C=C(O)/C=C/c1ccc(O)cc1)/C=C/c1ccc(O)cc1 35.1%
COc1ccc2c(c1OC)C(=O)OC2Nc1nc(-c2ccccc2)cs1 (centres undefined) 38.8%
Cc1cc2c(c(=O)n1Cc1ccco1)C(c1ccccc1)C(C#N)=C(N)O2 (centres undefined) 36.4%
COc1ccc(CCNC(=O)c2nnc(CS(=O)(=O)c3ccccc3)o2)cc1OC 23.8%
Cc1cc(C)c(NC(=O)C[N+](C)(C)CC(O)COc2cccc3ccccc23)c(C)c1 (centres undefined) 33%
CCN(CC)CCN(C(=O)c1ccc2c(c1)CCCC2)c1nc2c(OC)cccc2s1 25%
Cc1cc(-c2n[nH]c(=S)n2/N=C/C(Br)=C/c2ccccc2)n[nH]1 62.1%
O=C1C=C(c2ccc(Cl)cc2)C(=O)N1Nc1ccccc1 66.8%
O=C1/C(=C\c2ccc([N+](=O)[O-])cc2)CS(=O)(=O)C/C1=C/c1ccc([N+](=O)[O-])cc1 76.2%
Cc1csc(NC(=O)NC2(C(F)(F)F)Oc3ccccc3O2)n1 49.8%
Cc1c(CN2CCC(CO)(CCOc3ccccc3)CC2)[nH]c2ccc(Cl)cc12 22.5%

inhibition, inactive:
CC(C)Cc1nn2c(=O)cc(O)nc2s1 4.21%
CC(=O)Nc1ccc(NC(=O)CC2CCCC2)cc1 1.52%
Cc1csc(NC(=O)C2CCN(S(=O)(=O)c3ccccc3)CC2)n1 2.8%
CCOC(=O)c1cccc(NC(=O)CCc2nnc3ccc(N4CCOCC4)nn23)c1 -2.37%
CC1Cc2ccccc2N1CC(=O)Nc1ccc2c(c1)OC(F)(F)O2 (centres undefined) -17.3%
O=C(CN1C2CCC1CC(NC(=O)C1CC1)C2)NCc1ccccc1 (centres undefined) -2.07%
COc1ccc(NC(=O)CN(C)C(=O)/C=C/c2cn(Cc3ccccc3)nc2-c2cccnc2)cc1 0.58%
Cc1ccc(S(=O)(=O)N(C)C)cc1NC(=O)c1n[nH]c(=O)c2ccccc12 5.24%
O=S(=O)(c1ccc2ccccc2c1)N1CCN(S(=O)(=O)N2CCOCC2)CC1 -1.34%
CN(CC1CCCN(CCc2cccc(C(F)(F)F)c2)C1)C(=O)c1ccc2nc[nH]c2c1 (centres undefined) -0.06%
CCNC(=O)CC1C(=O)N(c2ccc(OC)cc2)C(=S)N1CCc1ccncc1 (centres undefined) 2.72%
O=C(Nc1nccs1)C1CCN(S(=O)(=O)c2ccc(Cl)c(C(F)(F)F)c2)CC1 -4.59%
CCc1ccc(N(CC(=O)NCc2cccnc2)S(=O)(=O)c2ccccc2)cc1 8.86%
COc1ccc(NC(=O)ON=C2c3ccccc3-c3ccccc32)cc1 -4.58%
CC(=O)Oc1ccc(C)cc1N1C(=O)c2ccc(C(=O)O)cc2C1=O 0.33%
COC(=O)[C@@H](NC(=O)Nc1cc(Cl)ccc1C)C(C)C 15.4%
CCSc1nc(O)c(C(c2cccc(OC)c2)c2c(O)nc(SCC)[nH]c2=O)c(=O)[nH]1 -4.24%
COc1ccc([N+](=O)[O-])cc1N(CC(=O)Nc1ccccc1C(=O)N1CCOCC1)S(C)(=O)=O -1.59%
COc1ccccc1NC(=O)CSc1nnc(Cn2nnc(-c3ccccc3)n2)n1-c1ccccc1 7.76%
Fc1ccc(N2N=C(c3cccs3)CC2c2ccco2)c(F)c1 (centres undefined) -11.2%
CCCOC1CCCN(C(=O)c2cc(COc3cncc(Cl)c3)on2)C1 (centres undefined) 1.32%
COc1ccc(/C(O)=C2/C(=O)C(=O)N(CCCN(C)C)C2c2ccccc2)cc1OC (centres undefined) -4.94%
COc1cc(/C=C/CO)cc(OC)c1O[C@@H]1O[C@H](CO)[C@@H](O)[C@H](O)[C@H]1O -1.15%
CN1CCC(=O)N([C@H](CO)Cc2ccccc2)CC1 -5.42%
CCn1c(SCC(=O)Nc2cc(C)ccc2C)nnc1-c1cnccn1 7.43%
O=C(c1cc(COc2ccc(F)cc2F)on1)N1CCOCC1 -0.17%
CCOc1ccc(NC(=O)C(C)N2C(=O)c3ccccc3C2=O)cc1 (centres undefined) -3.97%
COC(=O)Cc1ccc(OC(=O)C2CCN(S(=O)(=O)c3ccc(OC)c(OC)c3)CC2)cc1 4.12%
Cc1cccc(C)c1NC(=O)N1CC(C)OC(C)C1 (centres undefined) 5.67%
O=C(CSc1nnc(CNC(=O)c2ccc(F)cc2)o1)Nc1ccc2c(c1)OCO2 -2.58%
COc1ccc(S(=O)(=O)Nc2ccc3oc(C)c(C(C)=O)c3c2)cc1 4.01%
CCNC(=O)CC1C(=O)N(c2ccc(OC)cc2)C(=O)N1CCOC (centres undefined) 2.8%
O=C(c1cccc(F)c1)N1CCC(O)(c2cccnc2)CC1 0.25%
CNS(=O)(=O)c1cccc(C(=O)OCCCC(=O)c2ccccc2)c1 5.65%
Cc1ccc2cc3cc(C(=O)N4CCCCCC4)oc3nc2c1 0.91%
Cc1c(C)c2c(OCC(=O)N[C@@H](C(=O)O)c3ccccc3)cc3c(c2oc1=O)CCC(C)(C)O3 9.96%
Cc1cccc(CN2CCN(C3CN(Cc4cn(Cc5ccccc5F)nn4)S(=O)(=O)C3)CC2)c1 (centres undefined) 5.46%
Cc1c(CCO)sc[n+]1CC(=O)OC12CC3CC(CC(C3)C1)C2 -1.3%
COC(=O)c1c(C)oc2ccc(N(C(=O)Oc3ccccc3)S(=O)(=O)c3ccccc3)cc12 -1.45%
CCC(=O)N1CCc2cc(Br)c(S(=O)(=O)NCCN3CCCCC3CC)cc21 (centres undefined) 6.34%
CC[C@@H](C)[C@@H]1CN([C@@H](C)CN2CCC[C@H]2CN2C(N)=NC[C@H]2C(C)C)C(=N)N1CCc1ccc(Cl)c(Cl)c1 11.4%
CC1CCCN(CCCNC(=O)CN2C(=O)COc3ccc(S(=O)(=O)N4CCOCC4)cc32)C1 (centres undefined) -1.77%
O=C(Nc1nonc1-c1ccc(Cl)cc1)c1ccco1 -2.13%
Cn1c(SCC(=O)NC2CCCCC2)nnc1-c1cc2ccccc2o1 -2.37%
O=C(COc1ccc(S(=O)(=O)N2CCCCC2)cc1)NCc1ccccn1 -0.42%
CCOc1ccccc1NC(=O)CCc1nnc2ccc(NCc3ccco3)nn12 16.7%
CCCn1c(SCC(=O)Nc2c(C)cccc2C)nnc1C(C)C 5.88%
Cc1ccsc1C(=O)NC1CCCCC1C (centres undefined) 4.79%
CSc1ccccc1OCc1cc(C(=O)N2C[C@H]3CC[C@H]2C3)no1 -0.37%
Cc1cn(C)c(=O)n(C)c1=O -0.3%
CSc1sc(C(=O)NC(=O)NCc2cccnc2)c(C)c1-c1ccon1 6.42%
NC(=O)C1CCN(C(=O)c2ccc(-c3ccccc3)cc2)CC1 5.48%
Cc1cc2nc(-c3ccc(Cl)cc3)c(Cc3cccc(F)c3)n2c(C)c1Br -5.68%
COc1ccc(C2OC(=O)CC2C(=O)NC(C)C)cc1 (centres undefined) -1.02%
COCCCNC(NC(=O)c1ccc(C)cc1)C(Cl)(Cl)Cl (centres undefined) -2.85%
COc1ccc(-c2cc3n(n2)CCc2nc4ccccc4n2-3)cc1 5.6%
O=C(O)c1ccc(S(=O)(=O)N2CCC(Cc3ccccc3)CC2)cc1 -8.86%
O=Cc1ccc(OCc2cn3ccccc3n2)cc1 -8.56%
CCCn1c(N)c(N(CCOC)C(=O)C2CCCC2)c(=O)[nH]c1=O -0.19%
CCCCCCCCCCCCCCCC(=O)OC/C=C(C)/C=C/C=C(C)/C=C/C1=C(C)CCCC1(C)C -4.62%
CC1CC(C)CN(S(=O)(=O)c2cccc3nonc23)C1 (centres undefined) -3.19%
CCc1ccc(OC2(C)CCN(CCOc3ccc(C)cc3)C2)cc1 (centres undefined) -1.92%
CC(C)NC(=S)N1CCN(S(C)(=O)=O)CC1 -5.54%
C[C@H](CO)N1C[C@H](C)[C@@H](CN(C)Cc2ccc(-c3ccccc3)cc2)Oc2ccc(NC(=O)Cn3cnnn3)cc2C1=O 1.64%
COC(=O)c1ccc(COC(=O)C2CCN(S(=O)(=O)c3c(Cl)cccc3Cl)CC2)o1 1.49%
O=C(NNS(=O)(=O)c1ccc(F)cc1)c1cnccn1 -1.88%
C=CCN(c1ccc(C(N)=O)cc1)S(C)(=O)=O 0.17%
C[C@H](NC(=O)C1CC(=O)N(c2ccc3c(c2)OCO3)C1)C(=O)NCc1ccco1 (some centres undefined) 10.8%
O=C1CCCC(O)=C1N=Nc1ccc2ncsc2c1 -5.19%
CSCCC(C(=O)NC(C)(C)C)n1c(-c2ccccc2)nc2ccccc21 (centres undefined) -13.8%
CCC(=O)NC(Nc1cc(C)ccn1)(C(F)(F)F)C(F)(F)F 7.47%
O=C(CSC1=NS(=O)(=O)c2cc(F)ccc2N1)Nc1ccccc1F -1.35%
O=C(OCc1cc(Cl)ccc1OC(F)F)c1cccnc1 4.48%
